Source: PubChem (National Center for Advancing Translational Sciences (NCATS))
Only some compounds are listed: those with a hit (about 15% of all), similar ones and a draw of the others.
TDP1 cell noCPT = qHTS for Inhibitors of human tyrosyl-DNA phosphodiesterase 1 (TDP1): qHTS in cells in absence of CPT; DT40 Tdp1-/- hTDP1 cells, no CPT, ATP luminescence, 48 h; Potency, µM (highest dose often 46.2 µM), for the others: at the top dose activity change, negative = growth inhibition, hits mostly inhibitors; 420,000 compounds, 15% hits; AID 686978, 2013; further: nearly all actives have a fitted effect of over 55% in size
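Chicken DT40 Tdp1-/- cells complemented with human TDP1, screened without camptothecin (DMSO vehicle only), 400 cells/well. Compounds pin-transferred, cells incubated at 37 °C for at least 48 hr. Growth read as ATP-dependent luminescence (CellTiter-Glo, 30 min at RT).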
TDP1 cell CPT = growth inhibition of DT40 Tdp1-/-;hTDP1 cells with camptothecin (screen for TDP1 inhibitors) | chicken DT40 Tdp1-/-;hTDP1 cells + 20 nM CPT, ATP luminescence, 48 h | Potency, µM (top dose mostly 46.2 µM), for the others: at the top dose activity change, negative = growth inhibition, hits mostly inhibitors | 420,000 compounds, 12% hits | AID 686979; further: nearly all actives have a fitted effect of over 55% in size
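Chicken DT40 Tdp1-/- cells stably complemented with human TDP1 were seeded at 400 cells/well in medium containing 20 nM camptothecin, exposed to pin-transferred compounds, and grown at 37 °C for at least 48 hr. Viability was read as ATP luminescence.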
ELG1 repair inh = ELG1-dependent DNA repair inhibition. HEK293T ELG1-luciferase reporter, luminescence, 16 h; DNA damage induced by 5-fluorouridine. Potency, µM (top dose mostly 46.1 µM), for inactives: at the highest dose activity change, negative = inhibition, hits mostly inhibitors. 330,000 compounds, 2.3% hits. AID 504467; further: nearly all actives have a fitted effect of over 55% in size
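Reporter activity after DNA damage by 5-fluorouridine is monitored. Compound-treated cells incubate 16 hr at 37 °C, then ONE-Glo is added for 30 min before luminescence reading.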
Gal4-VP16 FLuc = inhibits Gal4-VP16 luciferase reporter, ROR gamma counter-screen; 310,000 compounds, 3.5% hits; Drosophila S2 Gal4-VP16 UAS-luciferase, luminescence, 20 h; AID 2546; Potency, µM (titrated, usually from 53.6 µM), inactives show at the highest dose activity, negative = inhibition, most hits filed as inhibitors;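 further: Gal4-VP16 expression switched on by copper sulfate through the metallothionein promoter; nearly all actives have a fitted effect of over 50% in size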
12-LOX inh = ALOX12 (human) lipoxygenase inhibition | 580,000 compounds, 1.1% hits | P18054 | Potency, µM (highest dose often 108 µM), without a hit: at the highest dose activity change, negative = inhibition, actives largely listed as inhibitors | purified 12hLO, xylenol orange hydroperoxide absorbance
Target sequence (P18054 whole entry, looked up): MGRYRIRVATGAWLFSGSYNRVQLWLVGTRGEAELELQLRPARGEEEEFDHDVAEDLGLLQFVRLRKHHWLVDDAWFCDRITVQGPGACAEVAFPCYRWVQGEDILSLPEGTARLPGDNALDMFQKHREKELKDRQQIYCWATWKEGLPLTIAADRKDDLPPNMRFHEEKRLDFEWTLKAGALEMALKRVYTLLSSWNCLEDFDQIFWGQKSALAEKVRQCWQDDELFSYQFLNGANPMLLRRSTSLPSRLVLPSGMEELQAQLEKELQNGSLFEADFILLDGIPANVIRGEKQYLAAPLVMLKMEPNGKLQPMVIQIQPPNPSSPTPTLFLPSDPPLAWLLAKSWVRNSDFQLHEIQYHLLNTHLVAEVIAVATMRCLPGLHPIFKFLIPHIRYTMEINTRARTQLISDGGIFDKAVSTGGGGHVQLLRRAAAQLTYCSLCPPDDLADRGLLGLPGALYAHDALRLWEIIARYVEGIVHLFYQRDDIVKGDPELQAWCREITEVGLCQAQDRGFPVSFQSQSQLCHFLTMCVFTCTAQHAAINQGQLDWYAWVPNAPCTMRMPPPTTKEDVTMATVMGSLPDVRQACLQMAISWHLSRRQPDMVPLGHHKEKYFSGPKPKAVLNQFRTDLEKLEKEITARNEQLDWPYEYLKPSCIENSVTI
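Purified human 12hLO at 150 nM in 25 mM Hepes, 0.01% Triton X-100, pH 7.0, preincubated 15 min at room temperature with compound. Reaction started with 40 uM arachidonic acid, 30 min at room temperature. Hydroperoxide measured by Fe-xylenol orange, 573/405 nm absorbance ratio.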
RORgamma inh = ROR gamma (mouse) transcription inhibition; AID 2551; Drosophila S2 Gal4-RORgamma UAS-luciferase reporter, 20 h; 310,000 compounds, 5.4% hits; P51450; Potency, µM (doses to about 53.6 µM), inactives show at the top dose activity change, negative = inhibition, actives largely listed as inhibitors; further: nearly all actives have a fitted effect of over 60% in size
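Luminescence from a UAS-regulated Photinus luciferase reporter in stably transfected Drosophila Schneider cells is measured; decreased signal marks ROR gamma inhibition. Fusion expression is induced by 700 uM copper sulfate for 20 hr.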
Numbers without * were called inactive; u = inconclusive; x = not tested or not shown; [ ] = another dose, or the depositor's remark. The call rests on the fitted dose curve; in most records, active means well fitted curve in the direction sought with a large enough effect; inconclusive means small, poorly fitted or top-dose-only effect, or another doubt; inactive means no such curve, though single readings can be large; an effect the other way counts as inactive or inconclusive. On the % scale 0 is the no-effect control and ±100 the full control effect; potency means the concentration at half of the fitted maximal effect.

SMILES	TDP1 cell noCPT	TDP1 cell CPT	ELG1 repair inh	Gal4-VP16 FLuc	12-LOX inh	RORgamma inh
Cc1ccccc1C(=O)Nc1ccc(Br)c(C)n1	9.2µM*	u	u	12.3%	0.0%	u
Cc1n[nH]c(C)c1C(N)C(=O)N1CC2(C)CN(C)CC(C)(C1)C2O (stereo not given)	x	x	x	x	37.0%	x
COc1ccccc1C(=O)N1CCC2(CC1)CN[S+](=O)([O-])c1ccccc1N2	x	x	x	x	65.8%	x
COc1ccc(Nc2c(-c3cccc(OC)c3)nc3nc(C)cc(C)n23)cc1	20.6µM*	u	x	x	14.0%	x
Cc1ccc(C)c(NC(=O)c2nn(Cc3ccccc3)c(=O)c3ccccc23)c1	x	x	x	x	8.8%	x
CSCCC(NC(=O)c1ccccc1)C(=O)NCc1ccc(C(F)(F)F)cc1 (stereo not given)	x	x	x	x	23.4%	x
CCN(CC)C(=O)C1CCCN(c2ncnc3c2cnn3-c2cccc(C)c2)C1 (stereo not given)	16.4µM*	u	u	1.7%	-25.3%	1.6%
CCN(CC)S(=O)(=O)c1cccc(C(=O)N/N=C(\C)c2ccc(O)cc2O)c1	6.51µM*	4.61µM*	u	6.5%	-3.6%	12.6µM*
Cc1ccc(C(=O)N2CCCC3(CNc4ccccc4[S+](=O)([O-])N3)C2)cc1 (stereo not given)	x	x	x	x	10.1%	x
CN(C)c1ccc(/C=N/NC(N)=S)cc1[N+](=O)[O-]	u	-29.1%	2.2%	u	-6.8%	17.8µM*
CCn1c(NC(=O)c2oc3ccccc3c2COC)nc2ccccc21	x	x	x	x	2.2%	x
CSC1=N/C(=C\c2ccccc2F)C(=O)S1	-4.0%	-28.9%	-12.5%	3.7%	0.0%	16.4%
Cn1c(=N)n(CC(O)c2cccc3ccccc23)c2ccccc21 (stereo not given)	13µM*	14.6µM*	-21.8%	3.9%	15.5%	1.8%
CN1CCN(Cc2cc(Cl)c3cccnc3c2OC(=O)c2cccs2)CC1	4.61µM*	4.61µM*	u	12.6µM*	7.3%	4.47µM*
c1ccc(Nc2nc(-c3ccccc3)c(-c3ccccc3)s2)cc1	u	28.2µM*	x	x	x	x
CCN(CC)c1ccc2c(c1)oc(=O)c1c(Cl)cc(=O)oc12	5.17µM*	2.59µM*	u	u	x	u
COc1ccccc1N1CCN(c2ncc3c(n2)CCN(Cc2ccccc2C)C3)CC1	5.3%	-12.3%	x	x	-11.6%	x
COc1ccc(CCNC(=O)CCCn2c(=O)c3cccn3c3ccc(F)cc32)cc1OC	11.6µM*	14.6µM*	x	x	-24.8%	x
CC(=O)N1CCC(C2CCN(Cc3cccc(C)c3)C2)CC1 (stereo not given)	x	x	x	x	61.5%	x
O=C(COC(=O)c1ccccc1OCc1ccccc1)Nc1ccc(F)cc1	x	x	x	x	-6.3%	x
Cc1cccc(C)c1NC(=O)CCCN1C(=O)CCn2nc(-c3cn(C)c4ccccc34)cc21	13µM*	u	x	x	-14.4%	x
Cc1cc(SCC(=O)N2c3ccccc3NC(=O)CC2C)nc2ccccc12 (stereo not given)	16.4µM*	u	x	x	-15.9%	x
CCCOc1ccc(CNC(=O)C2=C(c3ccccc3)c3cc(Cl)ccc3S(=O)(=O)N2C)cc1	x	x	x	x	-1.0%	x
Cc1ccc(-c2csc3ncnc(NCCN4CCOCC4)c23)cc1	23.1µM*	u	u	u	0.0%	16.1%
Cc1cc(O)c2c(c1)C(=O)[C@@]13Oc4c5c(c(O)c6c(O)cc(C)cc46)C(=O)C[C@H](O)[C@H]5[C@@H]1[C@@H](O)CC(=O)C3=C2O	u	14.6µM*	x	x	x	x
SMILES	TDP1 cell noCPT	TDP1 cell CPT	ELG1 repair inh	Gal4-VP16 FLuc	12-LOX inh	RORgamma inh
CCOc1ccc(NC(=O)N(Cc2c[nH]c3ccccc23)C2CCCCCC2)cc1	u	9.2µM*	x	x	-4.1%	x
CCC1Nc2ncnc(N3CCN(c4ccccc4)CC3)c2N(Cc2ccc(Br)cc2)C1=O (stereo not given)	u	20.6µM*	-2.9%	x	u	x
COCCN1C(=O)CS(=O)(=O)C12CCN(C(=O)c1ccc(OC)cc1OC)CC2	x	x	x	x	5.1%	x
COc1ccccc1N1CCN(C(=O)C2CCN(S(=O)(=O)c3cccs3)CC2)CC1	20.6µM*	16.4µM*	x	x	-7.5%	x
COc1cc2c(NC3CCN(C)CC3)nc(N3CCCN(C)CC3)nc2cc1OCCOCCN(C)C	-29.4%	u	x	x	x	x
Cn1c(NN)nc2sc3c(c2c1=O)CC(C)(C)OC3	u	u	-5.4%	3.55µM*	3.9%	1.41µM*
Cc1n[nH]c(=S)n1/N=C/c1c(O)ccc2ccccc12	-10.3%	-3.7%	2.3%	u	u	u
S=C(Nc1cccnc1)NC1CCCC1	-27.0%	-13.1%	-14.8%	-8.3%	1.4%	1.3%
COC(=O)CC1C(C)(C)C(OC(C)=O)C2[C@H](OC(C)=O)[C@]34O[C@]2(O)[C@]1(C)C3CC[C@]1(C)C4=CC(=O)OC1c1ccoc1 (stereo not given in full)	16.4µM*	u	x	-8.2%	x	3.7%
CCN1CCN(c2nc3ccccc3nc2C(C#N)C(=O)OCc2ccccc2)CC1 (stereo not given)	u	23.1µM*	18.4µM*	-4.1%	u	5.3%
O=C1c2ccccc2-c2cc(Br)ccc2NC1O (stereo not given)	u	-20.0%	x	x	-23.9%	x
Cn1c(SCC(=O)NCCc2ccc(S(N)(=O)=O)cc2)nc2ccccc2c1=O	-7.4%	-3.4%	8.2%	5.6%	-2.3%	-33.3%
NS(=O)(=O)c1ccc(CCNC(=O)c2ccc(C#CC3(O)CCCCC3)cc2)cc1	2.59µM*	20.6µM*	6.51µM*	-21.1%	-2.7%	20.4%
CC(=O)Nc1ccc(S(=O)(=O)Nc2ccc3c(c2)C(=O)OC3)cc1	x	x	-9.4%	11.2µM*	x	u
O=C(Nc1nnc(-c2cccs2)o1)c1cc(-c2ccccc2)nc2ccccc12	14.6µM*	13µM*	-0.7%	2.51µM*	-2.1%	1.41µM*
c1ccc(Nc2cccc(Nc3ccccc3)n2)cc1	-25.9%	-18.3%	u	-10.8%	-41.8%	u
CCOCCCNC(=O)c1c(NC(=O)c2nc(SCC)ncc2Cl)sc2c1CCCC2	10µM*	u	x	x	x	x
CCCOc1ccc(OC(=O)c2c(-c3ccccc3Cl)noc2C)cc1	-13.9%	-11.1%	x	x	-61.8%	x
COc1ccc(/C=C/CN2CCN(Cc3ccccc3)C(CCO)C2)cc1 (stereo not given)	-22.2%	-6.9%	-3.8%	-8.3%	-6.4%	0.6%
CCc1nc2c(c(-c3ccc(OC)cc3)n1)CCN([S+](=O)([O-])c1c(C)noc1C)CC2	x	x	x	x	2.6%[6.33 µM]	x
CC1=C[C@@H](CN2CCN(C)CC2)[C@H](C(C)C)C[C@H]1Cc1nnc(-c2ccc(N(C)C)cc2)o1	x	x	x	x	16.0%	x
Cc1nn(Cc2ccc([N+](=O)[O-])cc2)c(=O)n1-c1ccccc1	-7.9%	-10.1%	10.2%	-7.5%	0.0%	24.0%
O=C(CC1C(=O)Nc2nc(SCc3ccccc3)nn21)Nc1cccc(C(F)(F)F)c1 (stereo not given)	x	x	x	x	2.7%	x
COc1ccc(S(=O)(=O)NCc2ccc(C(=O)N3CCN(c4ccccn4)CC3)cc2)cc1	u	8.91µM*	u	-2.8%	u	36.1%
